Measurements published in ChEMBL document CHEMBL4513216, “Probing the Open Global Health Chemical Diversity Library for Multistage-Active Starting Points for Next-Generation Antimalarials” (ACS Infect Dis, 2020).
Out of some 65,000 compounds screened, about 2,100 (3.2%) showed an effect of 50% or more. The median lay at about -52%. The sample holds strong results, similar compounds and a random draw of the others, so the mix is not that of the screen.

Each molecule was assayed on Plasmodium falciparum (assay: Screen against P. falciparum Asexual Blood Stage (ABS), at 5uM). Conditions: tested at 5 uM.
Format: functional, Dd2
In the case of `O=S(=O)(c1cccc(Cl)c1)N1CCCC(Cn2cncn2)C1` (stereo unspecified), the INHIBITION is reported as -36.3%.
In the case of `Cc1noc(C)c1CN(C)C(=O)NC1CCN(C2CC2)CC1`, the INHIBITION is reported as -155%.
`CCn1c(C2CCNCC2)nn(Cc2ccc(C(=O)NC)o2)c1=O` was tested, and the INHIBITION was -72.6%.
In the case of `Cc1c[nH]nc1C1CCCN1Cc1ncc[nH]1` (stereo unspecified), the INHIBITION is reported as 34.9%.
Work on `CCc1ccccc1Nc1noc2c1CN(C(=O)c1ccn(C)n1)CC2` yielded an INHIBITION of -63.2%.
Work on `CCc1cnc(C)nc1NCCN1CCOCC1` yielded an INHIBITION of -11.8%.
Molecule `COc1cc(CNC2CCN(c3ccccc3)C2)cc(OC)c1OC` (stereo unspecified) has an INHIBITION of 64.6%.
`COc1ccc(OCc2sc(C3(O)CCCNCC3)nc2C)cc1` (stereo unspecified) gave an INHIBITION of 14.8%.
`CC(C)CCN1Cc2c(C(=O)N3CCCC3)nn(C)c2C1` showed an INHIBITION of -58.9%.
For `COCCN(C/C=C/c1ccccc1)Cc1ccccn1`, the INHIBITION was 23.1%.
In the case of `Cc1nnc2n1CCN(CCS(=O)(=O)c1ccc(Cl)cc1)C2`, the INHIBITION is reported as -194%.
With `CCC1(CO)CCN(C(=O)c2cc(COc3ccccc3F)[nH]n2)CC1` the INHIBITION was -66.6%.
In the case of `Cc1nc(CN2CCN(C(=O)NC(C)c3cccnc3)CC2)cs1` (stereo unspecified), the INHIBITION is reported as 56.3%.
In the case of `CC1CCCCN1CCNC(=O)c1ccn(-c2cccc(F)c2)n1` (stereo unspecified), the INHIBITION is reported as 64.3%.
`COCCN(Cc1cccs1)c1nc(CCN)nc2ccccc12` gave an INHIBITION of 62.2%.
In the case of `CCN(c1ccc(C(=O)NCc2cc[nH]n2)cc1)C(C)C`, the INHIBITION is reported as 60.1%.
Work on `Cc1occc1C(=O)N1CCCC(c2nncn2C)C1` (stereo unspecified) yielded an INHIBITION of -65.6%.
`Fc1ccc(CCC2CCCN(Cc3c[nH]cn3)C2)c(F)c1` (stereo unspecified) was tested, and the INHIBITION was 61.6%.
`CC(C)c1nccn1-c1cccc(C2CCCN(S(=O)(=O)N(C)C)C2)n1` (stereo unspecified) showed an INHIBITION of -73.6%.
In the case of `CC(C)CS(=O)(=O)Nc1ccc2c(c1)OCC(C)(C)C(=O)N2C`, the INHIBITION is reported as -28.6%.
`Cc1cc(C[C@@H]2CCC[C@H]2NCc2ccccc2C(F)(F)F)on1` showed an INHIBITION of 15.6%.
`Cc1nc(CN2CC(Cc3ccccc3)CC2=O)no1` (stereo unspecified) gave an INHIBITION of -37.6%.
`NC(=O)NC(=O)CCSCc1coc(-c2ccc(F)cc2)n1` showed an INHIBITION of -58.5%.
`COCCNc1nc(C2CCCC2)nc2c1CCNCC2` showed an INHIBITION of 54.1%.
With `O=C(NCCN1CCCC1)c1cc2c(s1)CCN2c1ncccn1` the INHIBITION was -36.4%.
For `CN1CCc2c1nc1c(c2N)CCC1`, the INHIBITION was -64.6%.
For `CCNc1ncc(CN2C[C@@H]3CC[C@H]2CN(C(=O)C2CCC2)C3)cn1`, the INHIBITION was -47.5%.
`Cc1cccc(C(=O)Nc2cccc3c2CCCC3)n1` showed an INHIBITION of -253%.
In the case of `Cc1ncsc1C(=O)N1CCC(O)(Cn2c(C)cc3ccncc32)CC1`, the INHIBITION is reported as -64.6%.
With `CC(C)(CNC(=O)CCOc1cccc(F)c1)C(N)=O` the INHIBITION was -172%.
With `CC(c1nc(-c2ccccc2)no1)N1CCc2c(ncn2C2CC2)C1` (stereo unspecified) the INHIBITION was -19.5%.
